Out of some 1,300 compounds screened, about 380 (29%) were called active. Not shown: some 37% with an inconclusive outcome. Calls follow the shape of the dose curve; as a rule, active = well fitted inhibition curve with a large enough effect; inconclusive = small, poorly fitted or top-dose-only effect; inactive = flat fitted curve, though single readings scatter. Some of the results follow.
Biological target: Thyrotropin receptor (Homo sapiens) (UniProt P16473)
Assay: qHTS for antagonists of the Thyroid Stimulation Hormone Receptor: Hit Validation in Primary Screen; also: nearly all actives have a fitted effect of over 80% in size;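 as to activity change, negative = inhibition: cells stimulated with TSH at EC80 of 4 nM during compound exposure; cAMP by competitive HTRF where cellular cAMP lowers the 665 nm FRET signal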
Conditions: TSHR-expressing cells, cAMP antagonist mode; series mostly up to 58 µM; activity change, negative = inhibition: at the top concentration
Description: The thyroid-stimulating hormone receptor (TSHR) is a member of the 7 trans-membrane-spanning receptor (7TMR) family of cell surface receptors. TSHR-mediated hyperthyroidism is important in thyroid pathology. The development of small molecule antagonists of TSHR may lead to therapeutic approaches for TSHR-mediated hyperthyroidism caused by constitutively activating mutations or stimulating auto-antibodies associated with Graves' disease. Graves' disease is the leading cause of hyperthyroidism and is caused by autoantibodies that stimulate TSHR (TsAbs) causing thyroid growth and unregulated overproduction of thyroid hormones and existing treatments have liabilities (agranulocytosis). In addition, TSHRs are known to be expressed in multiple extrathyroidal tissues including bone, brain, kidney, testis, fat and cells of the immune system but the role of the TSHR in these tissues is not clear. Therefore, TSHR antagonists/inverse agonists could be used as probes of extrathyroidal TSHR function. Finally, TSHR inverse agonists, which are a subclass of antagonists that inhibit agonist-independent (or basal or constitutive) TSHR signaling, could be used to inhibit TSH-independent signaling in patients with recurrent or metastatic thyroid cancer who are receiving thyroid hormone to suppress TSH.
In collaboration between scientist from the NCGC and the NIDDK, a miniaturized HTRF high-throughput screen was developed. It's a cell based assay, where an anti cAMP antibody contains a fluorescent cryptate tag (excitation 337 nm; emission 620 nm) and the acceptor is cAMP-d2 (excitation 620 nm; emission 665 nm). When antibody and cAMP-d2 interact and are excited by a 337 nm light, a FRET occurs resulting in emission at 665 nm. The assay is competition between cAMP-d2 and cAMP (from the cell lysate). The homogeneous protocol allows for one step dispense after stimulation that is automation friendly. This is a hit validation assay using the primary screen format.
NIH Chemical Genomics Center [NCGC]
NIH Molecular Libraries Probe Centers Network [MLPCN]
Assay Provider: Marvin Gershengorn, NIDDK
1. 3ul of 200 TSHR freshly harvested cells/well are dispensed into a 1536 TC-treated white solid bottom plate.
2. Through pintool addition, 23nl of compounds and control in 100% DMSO are added to the plate.
3. Then 1ul of EC80 TSH (4nM final) is added to the plate.
4. Assay is incubated at 37 deg C for 2 hours.
5. 2ul of cAMP antibody diluted 1:20 in lysis buffer is added.
6. Immediately following, 2ul of d2 diluted 1:20 in HBSS is added seperately.
7. The assay is incubated for 30 minutes at ambient room temperature.
8. The result is obtained by using a ViewLux read-out with HTRF settings.
% is scaled to controls: 0 for no effect and ±100 for the full control effect; potency is read from the fitted curve at half-maximal effect.

Thyrotropin receptor (Homo sapiens), sequence (P16473 whole entry, looked up): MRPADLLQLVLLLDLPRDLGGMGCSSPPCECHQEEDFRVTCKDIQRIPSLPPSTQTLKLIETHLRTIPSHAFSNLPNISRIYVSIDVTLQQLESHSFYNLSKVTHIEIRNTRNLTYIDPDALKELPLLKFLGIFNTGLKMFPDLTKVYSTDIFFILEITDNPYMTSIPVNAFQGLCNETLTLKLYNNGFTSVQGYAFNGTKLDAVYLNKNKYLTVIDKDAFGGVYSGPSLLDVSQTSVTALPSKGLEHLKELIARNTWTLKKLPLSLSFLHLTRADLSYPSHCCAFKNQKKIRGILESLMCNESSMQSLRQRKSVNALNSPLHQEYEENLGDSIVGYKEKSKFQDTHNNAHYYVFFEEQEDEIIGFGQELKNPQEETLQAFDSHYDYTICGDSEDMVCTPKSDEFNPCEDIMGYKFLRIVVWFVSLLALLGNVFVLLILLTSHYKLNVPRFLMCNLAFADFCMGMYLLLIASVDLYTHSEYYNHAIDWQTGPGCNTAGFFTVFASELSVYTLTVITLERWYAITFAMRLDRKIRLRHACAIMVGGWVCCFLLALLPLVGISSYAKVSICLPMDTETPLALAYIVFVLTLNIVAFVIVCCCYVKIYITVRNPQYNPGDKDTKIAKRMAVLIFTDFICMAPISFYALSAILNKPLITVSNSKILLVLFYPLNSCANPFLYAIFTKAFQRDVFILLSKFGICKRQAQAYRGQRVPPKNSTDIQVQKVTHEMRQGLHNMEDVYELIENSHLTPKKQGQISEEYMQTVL

| Compound | activity change, negative = inhibition | Potency |
| --- | --- | --- |
| O=C(NC(Nc1nc2ccc([N+](=O)[O-])cc2s1)(C(F)(F)F)C(F)(F)F)c1ccccc1 | – | 0.953 µM (active) |
| CC(Sc1nn(-c2ccc(F)cc2)c(=S)s1)C(=O)c1c(N)n(C)c(=O)n(C)c1=O (centres undefined) | – | 37.9 µM (active) |
| CCOC(=O)C1(CCOc2ccccc2)CCN(Cc2cccc(OC)c2O)CC1 | 1.47% (inactive) | – |
| COc1ccc(N(CC(=O)Nc2cc(Cl)ccc2OC)S(=O)(=O)c2c(C)noc2C)cc1 | -11.3% (inactive) | – |
| O=C(CC1C(=O)NCCN1Cc1cccc(F)c1F)NCCCC1CCCC1 (centres undefined) | -0.634% (inactive) | – |
| COCCNc1cnn(-c2ccccc2)c(=O)c1Cl | -16.4% (inactive) | – |
| CCc1ccc(N/C(SCc2cccc(F)c2)=C(/C#N)C(=O)NCc2ccco2)cc1 | -5.33% (inactive) | – |
| CC(=O)N1c2ccc(S(=O)(=O)N(C)CC(=O)N(C)Cc3ccccc3)cc2CC1C (centres undefined) | -5.7% (inactive) | – |
| COc1ccc(OCC(=O)NC(=S)Nc2ccc(N3CCOCC3)c(Cl)c2)cc1 | – | 19 µM (active) |
| Cc1ccc(O)c(N=Cc2cc(Cc3ccccc3)cc([N+](=O)[O-])c2O)c1 | – | 16.9 µM (active) |
| O=C(Nc1ccc(Cl)cc1)c1cc2c(cc1O)[nH]c1ccccc12 | – | 3.01 µM (active) |
| CC1=N/C(=C\c2ccc([N+](=O)[O-])cc2)C(=O)N1c1ccc(Cl)cc1 | -0.461% (inactive) | – |
| COc1ccc(CCNC(=O)c2ccc(-c3ccc([N+](=O)[O-])cc3Cl)o2)cc1OC | – | 23.9 µM (active) |
| C#C[C@]1(OC(C)=O)CCC2C3CCC4=CC(=O)CC[C@@H]4C3CC[C@@]21C (some centres undefined) | – | 13.5 µM (active) |
| Cc1nn(-c2ccccc2)c(C)c1NC(=O)COc1ccc(Br)cc1Cl | – | 23.9 µM (active) |
| COc1ccc(/C=N/NC(=O)c2ccoc2C)cc1COc1c(C)cccc1C | – | 12 µM (active) |
| NC(=O)c1ccc(CN2CCc3ccccc3C2)cc1 | 0.0288% (inactive) | – |
| O=C(O)c1ccc(S(=O)(=O)N(Cc2ccccc2)Cc2ccccc2)cc1 | -7.63% (inactive) | – |
| CC(=O)c1c(O)cc(O)c(C(C)=O)c1O | – | 30.1 µM (active) |
| Brc1ccc(-c2nnc(-c3cccc(Br)c3)o2)cc1 | -6.14% (inactive) | – |
| CCc1cc(CNC(=O)CC2C(=O)NCCN2Cc2ccc(-c3ccccc3)cc2)on1 (centres undefined) | -10.3% (inactive) | – |
| CCOC(=O)c1[nH]c2cc(OC)c(OC)cc2c1NC(=O)c1ccc2c(c1)OCO2 | -2.79% (inactive) | – |
| O=C(Nc1cccc2ccccc12)c1ccccc1 | -10.5% (inactive) | – |
| O=C(Nc1cccc(Cl)c1)Nc1ccc(Br)cc1F | – | 21.3 µM (active) |
| O=C(N[C@H]1C/C=C\C(c2cccc(F)c2)N(Cc2ccccc2)C(=O)C1)OCC1c2ccccc2-c2ccccc21 (some centres undefined) | -5.96% (inactive) | – |

| Compound | activity change, negative = inhibition | Potency |
| --- | --- | --- |
| Brc1ccc(CNc2ccc3ncccc3c2)cc1 | – | 23.9 µM (active) |
| COc1ccc(CNC(=O)CCS(=O)(=O)c2cc3c(cc2Cl)NC(=O)CO3)cc1 | -4.93% (inactive) | – |
| CC(C)c1cc(=O)n2[nH]c(SCc3ccccc3)nc2n1 | -0.807% (inactive) | – |
| C=CCn1c(SCC(=O)c2cccs2)nc2sc(CC)cc2c1=O | – | 21.3 µM (active) |
| O=C(CSc1ccc2nnc(CCNC(=O)c3ccccc3)n2n1)NCc1ccc(F)cc1 | -0.864% (inactive) | – |
| N#Cc1nc(Cc2cccc3ccccc23)oc1NCc1ccc2c(c1)OCO2 | -8.9% (inactive) | – |
| Cc1cc(C)c(C2=NOC3C4CCC(C4)C23)c(C)c1 (centres undefined) | -7.2% (inactive) | – |
| Cc1nc2ccccc2n1CC(=O)N/N=C\C=C\c1ccccc1 | -4.49% (inactive) | – |
| COc1ccc(CN(C)C(=O)COC(=O)c2ccc(-c3ccccc3)cc2)c(OC)c1OC | – | 23.9 µM (active) |
| COc1cccc(CN(C)C(=O)CNC(=O)c2ccc(-c3ccccc3)cc2)c1OC | – | 26.9 µM (active) |
| C=CCOc1c(Cl)cc(CNc2ccc(N(C)C)cc2)cc1OC | -6.8% (inactive) | – |
| COc1ccccc1N1CCN(C(=O)CCC(=O)N2CCN(c3ccc(F)cc3)CC2)CC1 | -12.6% (inactive) | – |
| COc1ccc(NC(=O)CCC2CCCCC2)cc1S(=O)(=O)N1CCCCC1 | – | 37.9 µM (active) |
| COC(=O)Cc1c(C)[nH]n(-c2cc(Cl)cc(Cl)c2)c1=O | -7.75% (inactive) | – |
| CC(=O)N1c2ccc(S(=O)(=O)N3CCC(C(=O)NC4CCCCC4C)CC3)cc2CC1C (centres undefined) | -8.1% (inactive) | – |
| CCSC1=NSC2=NC(=O)/C(=C\c3coc4ccccc4c3=O)C(=N)N12 | – | 1.69 µM (active) |
| O=C1NC(=O)/C(=C/c2ccccc2Oc2ccc(Cl)cc2)S1 | -8.27% (inactive) | – |
| O=C(Nn1cnnc1)C(c1ccccc1)c1ccccc1 | -7.72% (inactive) | – |
| Cc1ccc(OC(F)F)c(NC(=O)Nc2cccc(C(F)(F)F)c2)c1 | – | 26.9 µM (active) |
| CC(=O)c1cccc(NC(=O)c2sc3nc4n(c(=O)c3c2C)CCCC4)c1 | -17.4% (inactive) | – |
| CC(C)COc1cccc(-c2cc(C(=O)Nc3ccon3)c3ccccc3n2)c1 | -9.56% (inactive) | – |
| CC(C)Cc1ccc(C(C)C(=O)Nc2nccs2)cc1 (centres undefined) | -12.1% (inactive) | – |
| CC(Oc1ccc(Cl)cc1Cl)c1nc(-c2ccc(NC(=O)c3cccnc3)cc2)no1 (centres undefined) | – | 21.3 µM (active) |
| COc1cccc(OC)c1C(=O)Nc1ccc2c(c1)N(S(=O)(=O)c1cccs1)CCC2 | -6.48% (inactive) | – |
